Measured values reported in PubChem BioAssay (Tox21).
Results filed as inconclusive are left out. The source made the active and inactive calls. Calls follow the shape of the dose curve; as a rule, active = well fitted curve in the direction sought with a large enough effect in the repeat runs; inconclusive = weak or mixed curves; inactive = no such curve, though single readings can be large; an effect the other way counts as inactive or inconclusive.

Key:
[1] = A CellTox Green Cytotoxicity Assay to monitor cytotoxicity in HepG2 cells - 0 hour (AID 1224882); also: nearly all actives have a fitted effect of over 35% in size; also: potency is read from the fitted curve at half-maximal effect
Method in brief: (§1)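 Read-out is fluorescence of a cyanine dye excluded from live cells that stains DNA of dead HepG2 cells, with signal proportional to cytotoxicity. Plates were read at 0, 8, 16, 24, 32 and 40 h after compound addition.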

[2] = A CellTox Green Cytotoxicity Assay to monitor cytotoxicity in HepG2 cells - 32 hour (AID 1224883); also: nearly all actives have a fitted effect of over 50% in size; also: potency is read from the fitted curve at half-maximal effect
Method in brief: as §1

[3] = A CellTox Green Cytotoxicity Assay to monitor cytotoxicity in HEK293 cells - 8 hour (AID 1224884); also: nearly all actives have a fitted effect of over 35% in size; also: potency is read from the fitted curve at half-maximal effect
Method in brief: (§2)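 Nonlytic real-time cytotoxicity: HEK293 + CellTox Green reagent plated, 5 h preincubation, pintool compound addition (23 nL in DMSO), 37 C for 40 h, fluorescence measured at successive time points.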

[4] = qHTS RealTime-Glo MT Cell Viability Assay in HepG2 cells - 16 hour (AID 1224885); also: nearly all actives have a fitted effect of over 50% in size; also: potency is read from the fitted curve at half-maximal effect
Method in brief: (§3)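 HepG2 cells were seeded at 600 cells/well together with NanoLuc luciferase and a cell-permeant prosubstrate, preincubated 5 h at 37 C/5% CO2, then pin-dosed with compounds in DMSO. Nonlytic luminescence from viable cells was read at each time point.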

[5] = qHTS RealTime-Glo MT Cell Viability Assay in HEK293 cells - 24 hour (AID 1224886); also: nearly all actives have a fitted effect of over 50% in size; also: potency is read from the fitted curve at half-maximal effect; as to activity change, negative = cytotoxicity: top concentration of the series differs between compounds
Method in brief: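 HEK293 cells were seeded at 600 cells/well together with NanoLuc luciferase and cell-permeant prosubstrate, preincubated 5 h at 37 C/5% CO2, then given compound in DMSO by pintool. Luminescence from viable-cell prosubstrate reduction was read repeatedly over 40 h.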

[6] = qHTS RealTime-Glo MT Cell Viability Assay in HEK293 cells - 8 hour (AID 1224887); also: nearly all actives have a fitted effect of over 50% in size; also: potency is read from the fitted curve at half-maximal effect; as to activity change, negative = cytotoxicity: top concentration of the series differs between compounds
Method in brief: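 Cells were seeded together with NanoLuc luciferase and a prosubstrate that viable cells reduce to a luciferase substrate. After a 5 h incubation at 37 C/5% CO2, compounds were added and luminescence was measured repeatedly during 40 h of treatment.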

[7] = A CellTox Green Cytotoxicity Assay to monitor cytotoxicity in HepG2 cells - 8 hour (AID 1224890); also: nearly all actives have a fitted effect of over 45% in size; also: potency is read from the fitted curve at half-maximal effect
Method in brief: as §1

[8] = A CellTox Green Cytotoxicity Assay to monitor cytotoxicity in HEK293 cells - 16 hour (AID 1224888); also: nearly all actives have a fitted effect of over 35% in size; also: potency is read from the fitted curve at half-maximal effect
Method in brief: as §2

[9] = qHTS RealTime-Glo MT Cell Viability Assay in HepG2 cells - 0 hour (AID 1224889); also: nearly all actives have a fitted effect of over 50% in size
Method in brief: as §3

[10] = qHTS assay to identify small molecule antagonists of the estrogen receptor alpha (ER-alpha) signaling pathway using the BG1 cell line in the presence of 0.1 nM 17-beta-estradiol - cell viability counter screen (AID 1259241); also: nearly all actives have a fitted effect of over 40% in size; also: potency is read from the fitted curve at half-maximal effect
Method in brief: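 Cells were plated and left 24 hr, compounds in DMSO were pinned in, 17beta-estradiol was added to 0.1 nM final, and after 22 hr CellTiter-Fluor reagent was added for 30 min before fluorescence was read.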
% is scaled to controls: 0 for no effect and ±100 for the full control effect.

O=C1OC(=O)c2ccc3c4c(ccc1c24)C(=O)OC3=O
inactive: Potency [1] | Potency [2] | Potency [3] | Potency [4] | Potency [5] | Potency [6] | Potency [7]

CCN(CC)CCNc1ccc(CO)c2sc3ccccc3c(=O)c12
active: Potency [2] 13.4 µM | Potency [4] 23.9 µM | Potency [5] 16.9 µM
inactive: Potency [1] | Potency [3] | Potency [8] | Potency [9] | Potency [7]

C=CC(C)(CCC=C(C)C)OC(=O)/C=C/c1ccccc1 (centres undefined)
inactive: Potency [4] | Potency [5] | Potency [9] | Potency [10]
active: Potency [1] 27.5 µM | Potency [2] 43.6 µM | Potency [3] 38.9 µM | Potency [8] 27.5 µM | Potency [7] 43.6 µM

CC1CCCNC1 (centres undefined)
inactive: Potency [1] | Potency [2] | Potency [3] | Potency [4] | Potency [5] | Potency [6] | Potency [7] | Potency [10]

Brc1ccccc1-c1ccccc1
active: Potency [2] 46.3 µM
inactive: Potency [1] | Potency [3] | Potency [4] | Potency [5] | Potency [9] | Potency [10]

CC=O
active: Potency [2] 36.3 µM | Potency [3] 57.5 µM | Potency [4] 51.3 µM | Potency [5] 0.575 µM | Potency [8] 57.5 µM | Potency [7] 57.5 µM
inactive: Potency [1] | Potency [9] | Potency [10]

Cc1cncc(C)c1
inactive: Potency [1] | Potency [2] | Potency [3] | Potency [4] | Potency [5] | Potency [6] | Potency [9] | Potency [10]

O=C1C=CC(=O)N1c1ccccc1
inactive: Potency [1] | Potency [9]
active: Potency [2] 13.8 µM | Potency [3] 24.5 µM | Potency [4] 15.5 µM | Potency [5] 12.3 µM | Potency [6] 43.6 µM | Potency [7] 34.7 µM

Cc1ccc(O)cn1
inactive: Potency [1] | Potency [2] | Potency [3] | Potency [4] | Potency [5] | Potency [8] | Potency [9] | Potency [7] | Potency [10]

Cc1cccc(C)c1NC(=O)CN1CCN(CCCC(c2ccc(F)cc2)c2ccc(F)cc2)CC1
inactive: Potency [1] | Potency [3] | Potency [9] | Potency [10]
active: Potency [2] 23.9 µM | Potency [4] 21.3 µM | Potency [5] 10.7 µM | Potency [6] 10.7 µM | Potency [7] 16.9 µM

CC1(C)COCN1
inactive: Potency [1] | Potency [2] | Potency [3] | Potency [4] | Potency [5] | Potency [6] | Potency [9] | Potency [7] | Potency [10]

C[Si](C)O[Si](C)C
inactive: Potency [1] | Potency [2] | Potency [3] | Potency [4] | Potency [5] | Potency [8] | Potency [9] | Potency [7] | Potency [10]

CCCCOc1ccc(C(=O)CCN2CCCCC2)cc1
inactive: Potency [1] | Potency [3] | Potency [8] | Potency [9] | Potency [10]
active: Potency [2] 12 µM | Potency [4] 23.9 µM | Potency [5] 23.9 µM

CCC(=O)CC(C)CC (centres undefined)
inactive: cytotoxicity [1] 11.3% [at 0.29 µM] | cytotoxicity increase [2] 8.4% [at 0.29 µM] | cytotoxicity increase [3] 19.1% [at 0.29 µM] | activity change, negative = cytotoxic [4] 0.759% [at 0.29 µM] | activity change, negative = cytotoxicity [5] -3.03% [at 0.29 µM] | activity change, negative = cytotoxicity [9] 5.37% [at 0.29 µM] | cytotoxicity increase [7] 2.33% [at 0.29 µM] | activity change, negative = cytotoxicity [10] -17.1% [at 0.349 µM]

C=CC(=O)OCCC#N
inactive: Potency [1] | Potency [2] | Potency [3] | Potency [4] | Potency [6] | Potency [8] | Potency [9] | Potency [7]

O=C=NCc1cccc(CN=C=O)c1
inactive: cytotoxicity [1] 0.25% [at 15.8 µM] | cytotoxicity increase [2] -2.41% [at 15.8 µM] | cytotoxicity increase [3] -1.28% [at 15.8 µM] | activity change, negative = cytotoxic [4] 0.437% [at 15.8 µM] | activity change, negative = cytotoxicity [5] 4.88% [at 15.8 µM] | activity change, negative = cytotoxicity [6] 1.79% [at 15.8 µM] | activity change, negative = cytotoxicity [9] 2.48% [at 15.8 µM] | cytotoxicity increase [7] -0.221% [at 15.8 µM] | activity change, negative = cytotoxicity [10] -0.0453% [at 19 µM]

CCN(CC)c1cccc(C)c1
inactive: Potency [1] | Potency [2] | Potency [3] | Potency [4] | Potency [5] | Potency [8] | Potency [9] | Potency [10]

CCNc1nc(NC(C)CC)nc(OC)n1 (centres undefined)
inactive: Potency [1] | Potency [2] | Potency [3] | Potency [4] | Potency [6] | Potency [8] | Potency [9] | Potency [7] | Potency [10]

CC(CN(C)C)CN1c2ccccc2CCc2ccccc21 (centres undefined)
inactive: Potency [1] | Potency [3] | Potency [4] | Potency [6] | Potency [8] | Potency [9] | Potency [7] | Potency [10]
active: Potency [2] 23.9 µM

O=Nc1ccc(NO)cc1
inactive: Potency [1] | Potency [2] | Potency [3] | Potency [4] | Potency [6] | Potency [8] | Potency [9] | Potency [7] | Potency [10]

CC1CCCCC1
inactive: Potency [1] | Potency [2] | Potency [3] | Potency [4] | Potency [5] | Potency [8] | Potency [9] | Potency [7]

c1ccc2c(c1)CCC2
inactive: Potency [1] | Potency [2] | Potency [3] | Potency [4] | Potency [6] | Potency [8] | Potency [9] | Potency [7] | Potency [10]

COc1ccc(C#N)cc1
inactive: Potency [1] | Potency [2] | Potency [3] | Potency [4] | Potency [5] | Potency [6] | Potency [9] | Potency [7] | Potency [10]

CCO[Si](CCCSSSSCCC[Si](OCC)(OCC)OCC)(OCC)OCC
inactive: Potency [1] | Potency [2] | Potency [3] | Potency [4] | Potency [5] | Potency [6] | Potency [9] | Potency [7] | Potency [10]

CCC(C)c1ccccc1 (centres undefined)
inactive: Potency [1] | Potency [2] | Potency [3] | Potency [4] | Potency [5] | Potency [8] | Potency [7] | Potency [10]

CCCCCCCCCC(=O)N(C)C
inactive: Potency [1] | Potency [2] | Potency [3] | Potency [4] | Potency [5] | Potency [6] | Potency [9] | Potency [7] | Potency [10]

O=C1c2c(O)ccc(O)c2C(=O)c2c(NCCNCCO)ccc(NCCNCCO)c21
inactive: Potency [1] | Potency [2] | Potency [3] | Potency [8] | Potency [9] | Potency [7]
active: Potency [4] 19 µM | Potency [5] 0.0601 µM

CCCCOC(=O)C(C)CC (centres undefined)
inactive: Potency [1] | Potency [2] | Potency [3] | Potency [4] | Potency [8] | Potency [9]

CC1=CCC(=O)O1
inactive: Potency [1] | Potency [2] | Potency [3] | Potency [4] | Potency [6] | Potency [8] | Potency [9] | Potency [7] | Potency [10]

COc1cc(C=C2CCC/C(=C\c3ccc(O)c(OC)c3)C2=O)ccc1O
inactive: Potency [1] | Potency [3]
active: Potency [2] 21.3 µM | Potency [5] 23.9 µM | Potency [6] 2.39 µM

CCCCCCCCCCCC(=O)N(CC)CC
inactive: Potency [1] | Potency [2] | Potency [3] | Potency [4] | Potency [8] | Potency [9] | Potency [7] | Potency [10]

C/C=C/C(=O)C1=C(C)CCCC1(C)C
inactive: Potency [1] | Potency [2] | Potency [3] | Potency [4] | Potency [6] | Potency [8] | Potency [9] | Potency [7] | Potency [10]

CCCN(CCc1cccs1)[C@H]1CCc2c(O)cccc2C1
inactive: Potency [1] | Potency [3] | Potency [4] | Potency [9] | Potency [10]
active: Potency [2] 23.9 µM | Potency [6] 15.1 µM

O=C1c2c(O)ccc([N+](=O)[O-])c2C(=O)c2c([N+](=O)[O-])ccc(O)c21
active: Potency [4] 24.3 µM | Potency [6] 7.69 µM | Potency [10] 30.4 µM
inactive: Potency [1] | Potency [2] | Potency [3] | Potency [8] | Potency [7]

Cc1ccc(-n2[nH]c(C)c(N=Nc3cccc(-c4cccc(C(=O)O)c4)c3O)c2=O)cc1C
inactive: Potency [1] | Potency [2] | Potency [3] | Potency [4] | Potency [8] | Potency [9] | Potency [7]

O=Cc1ccc(F)cc1
inactive: Potency [1] | Potency [2] | Potency [3] | Potency [5] | Potency [6] | Potency [8] | Potency [9] | Potency [7] | Potency [10]

CCCCNc1c(C(=O)OCC)c(C)nc2c1cnn2CC
inactive: Potency [1] | Potency [2] | Potency [3] | Potency [8] | Potency [9] | Potency [7] | Potency [10]
active: Potency [5] 12 µM | Potency [6] 13.4 µM

CC(NCCC(c1ccccc1)c1ccccc1)c1ccccc1 (centres undefined)
inactive: Potency [1] | Potency [3] | Potency [9] | Potency [10]
active: Potency [2] 15.1 µM | Potency [4] 21.3 µM | Potency [6] 21.3 µM | Potency [7] 23.9 µM

C/C=C/c1ccc(OC)c(OC)c1
inactive: Potency [1] | Potency [2] | Potency [3] | Potency [4] | Potency [6] | Potency [8] | Potency [9] | Potency [7] | Potency [10]

C=C(c1ccc(C(=O)O)cc1)c1cc2c(cc1C)C(C)(C)CCC2(C)C
active: Potency [2] 43.6 µM
inactive: Potency [1] | Potency [3] | Potency [4] | Potency [6] | Potency [7] | Potency [10]
